The record followed here is PubChem BioAssay AID1985 (Southern Research Specialized Biocontainment Screening …, 2009).

Screen size: about 2,300 compounds; about 1,000 (43%) were called active. No rule for the calls is given here. The set was probably picked from earlier hits. The list shows a part of the results. Where a call stands in place of a potency, no number is given. Potency and affinity values are given separately.

A short description of the test: modified counter assay using GFP fluorescence, PhoP regulon inhibitor project, dose response (AID 1985). The note with it: S. Typhi, 4 h; series mostly up to 150 µM.
`Nc1ccc(C(O)(C(F)(F)F)C(F)(F)F)cc1`: the compound was called inactive.
For `C#CCOCCOCCOCCNc1nc(N2CCN(C(=O)[C@H]([C@@H](C)CC)n3cc([C@@H](N)CO)nn3)CC2)nc(N2CCN(C(=O)[C@H](Cc3cc4ccccc4[nH]3)n3cc([C@@H](N)Cc4ccc(O)cc4)nn3)CC2)n1` the value was “inactive”; for `C#CCOCCOCCOCCNc1nc(N2CCN(C(=O)[C@H](Cc3ccc(O)cc3)n3cc([C@@H](N)C(C)CC)nn3)CC2)nc(N2CCN(C(=O)[C@H](Cc3cc4ccccc4[nH]3)n3cc([C@@H](N)Cc4ccc(O)cc4)nn3)CC2)n1` (some centres not stated), “inactive”.
For `C#CCOCCOCCOCCNc1nc(N2CCN(C(=O)C(Cc3ccc(O)cc3)n3cc(C(N)CC(C)C)nn3)CC2)nc(N2CCN(C(=O)C(Cc3cc4ccccc4[nH]3)n3cc(C(N)Cc4ccc(O)cc4)nn3)CC2)n1` (configuration not stated) the value was “inactive”; for `O=C(O)c1[nH]c2ccc(Br)cc2c1CCN1C(=O)c2cccc([N+](=O)[O-])c2C1=O`, “inactive”.
Consider `Cc1ccc(CCNC(=O)c2cc(S(=O)(=O)N3CCCCC3)c[nH]2)cc1`, for which the result was inactive.
For `Cn1cnnc1SCC(=O)Nc1ccc2nc(SCc3ccccc3)sc2c1` the value was “inactive”; for `CCOc1ccccc1NC(=O)CSc1nc(N)c(C#N)cc1C#N`, “inactive”; for `CN1CCN(c2ccc(NC(=O)CSc3ccccc3)cc2F)CC1`, “inactive”.
On to `CCOC(=O)c1ccc(NC(=O)CSc2nc(N3CCOCC3)nc(N3CCOCC3)n2)cc1`, for which the call was inactive.
For `O=C(Nc1ccc2c(c1)OCCO2)C1CCCN1C(=O)Nc1ccc(F)cc1` (configuration not stated) the value was “inactive”; for `C/C=C/c1ccc(OCc2cc(=O)n3cc(C)ccc3n2)c(OC)c1`, “inactive”; for `CCN(CCCNC(=O)c1cn(CC)c2ccc(S(=O)(=O)N(C)C)cc2c1=O)c1cccc(C)c1`, “inactive”.
In the case of `Cc1ccc(CCN2C(=O)CCC2(C)C(=O)NC2CCCC2)cc1` (configuration not stated) it was “inactive”; in that of `O=C(NCc1ccccc1)N[C@@H](Cc1c[nH]c2ccccc12)C(=O)O`, “inactive”.
In the case of `Cc1c(-n2cc(C(=O)c3ccccc3O)cc(C#N)c2=O)c(=O)n(-c2ccccc2)n1C`, the compound was called inactive.
In the case of `Cc1c(NC(=O)OCc2ccccc2)c(=O)n(-c2ccccc2)n1C` it was “inactive”; in that of `Cc1ccc(NC(=O)c2sccc2C)cc1[N+](=O)[O-]`, “inactive”; in that of `COc1ccc(NC(=O)CC2Sc3ncnn3C2=O)cc1` (configuration not stated), “inactive”.
In the case of `N=c1sc2c(n1Cc1ccccc1)CCCC2` it was “inactive”; in that of `Cc1cc(NC(=O)/C=C/C(=O)N(c2ccccc2C)C(C(=O)NC2CCCC2)c2ccc(F)cc2)no1` (configuration not stated), “inactive”.
On to `C[C@@H](NC(=O)[C@@H]1Cc2ccccc2CN1)C(=O)NCC1CCCO1` (some centres not stated), for which the compound was called inactive.
For `COc1ccc(Nc2c3c(nc4ccc(C)cc24)CCC3)cc1` the value was “inactive”; for `CC1CCN(C(=O)COc2ccc(Nc3ccccc3)cc2)CC1`, “inactive”.
In the case of `COc1c(C(=O)N2CCCC2)ccc2ccccc12` it was “inactive”; in that of `CCOc1ccc(NC(=S)Nc2cc(C)[nH]n2)cc1`, “inactive”.
In the case of `CC(C)(C)Nc1c2ccccc2nc2ccccc12` it was “inactive”.
For `COc1ccccc1Nc1cc(C(=O)NCc2cccnc2)c2ccccc2n1`, the result was inactive.
In the case of `CCOC(=O)c1ccc(NC(=O)C2CCC(CNc3c(N4CCOCC4)c(=O)c3=O)CC2)cc1` (configuration not stated) it was “inactive”.
`CCCCNC(=O)CCC(=O)Nc1ccc2nc(N3CCC(C)CC3)cc(C)c2c1`: the result was inactive.
In the case of `COc1ccc(N=CC2=C(Nc3ccc(OC)cc3)c3c(C)nn(-c4ccccn4)c3CC2)cc1` it was “inactive”.
With `CCO[C@H]1OC(C(=O)O)=C[C@@H](c2ccccc2)[C@@H]1CCCO`, the compound was called inactive.
Turning to `Clc1ccc2c(c1)C(N1CCNCC1)Cc1ccccc1S2` (configuration not stated), the compound was classed as inactive.
For `O=C(NCc1ccco1)C1CCN(C(=O)c2cc3sccc3n2Cc2ccc(Cl)cc2)CC1` the value was “inactive”.
In the case of `Cc1ccc2nc(/C(C#N)=C\c3ccc(N4CCCCC4)c([N+](=O)[O-])c3)[nH]c2c1` it was “inactive”; in that of `C#CCOCCOCCOCCNc1nc(N2CCN(C(=O)CCCCCCCCCCNC(=O)[C@H](CCCCN)n3cc(CCO)nn3)CC2)nc(N2CCN(C(=O)CCCCCCCCCCNC(=O)[C@H](CCCCN)n3cc(CCO)nn3)CC2)n1`, “inactive”.
In the case of `CCOC(=O)c1cc(-c2ccncc2)nc2c1c(C)nn2-c1ccccn1` it was “inactive”.
Consider `CN(C)/C=N/c1ncc(C(=O)c2ccc(Cl)cc2)s1`, for which the compound was called inactive.
For `Cc1ccc(C)c(Nc2cc(C)nc3ccccc23)c1` the value was “inactive”.
In the case of `Nc1nn2cc(-c3ccccc3)nc2c2ccccc12` it was “inactive”.
For `Cc1cc(-c2nc3ccccc3o2)c2ccccc2n1` the value was “inactive”; for `Nc1ccc(N=Nc2ccccc2)c(N)n1`, “inactive”; for `Nc1nc2ccccc2cc1-c1cccs1`, “inactive”.
With `CCCN(C(=O)CSc1nc2ccccc2n1CC)C1CCS(=O)(=O)C1` (configuration not stated), the result was inactive.
Take `CCOc1ccc(-c2ccc(SCC(=O)N3CCOCC3)nn2)cc1`: the compound was called inactive.
As to `CCCCc1cc(=O)oc2cc(C)cc(OCC(=O)NCC3CCC(C(=O)O)CC3)c12` (configuration not stated), the compound was classed as inactive.
In the case of `CC(C)C(NC(=O)c1ccc(Cl)cc1)C(=O)NCC1CCCO1` (configuration not stated) it was “inactive”.
In the case of `Clc1ccc2c(c1)c1cc(Cl)ccc1n2CN1CCOCC1` it was “inactive”; in that of `Cc1ccc(N(CC(=O)Nc2c(C)n(C)n(-c3ccccc3)c2=O)S(C)(=O)=O)cc1C`, “inactive”; in that of `OCC[C@H]1C[C@H](O)[C@@H](O)[C@@]2(Cc3ccccc3CO2)O1`, “inactive”.
For `O=C(NC1(C(F)(F)F)C(=O)Nc2c1c(=O)[nH]c(=O)n2-c1ccccc1)c1ccncc1` (configuration not stated), the compound was called inactive.
In the case of `Cc1ccn2cc(-c3ccc4c(c3)NC(=O)CO4)nc2c1`, the compound was called inactive.
In the case of `Cc1csc2ncc(C(=O)Nc3ccon3)c(=O)n12` it was “inactive”; in that of `CCOc1ccccc1NC(=O)NS(=O)(=O)c1ccc(C)cc1`, “inactive”; in that of `Cc1ccc(NNS(=O)(=O)c2ccc(C)cc2)cc1`, “inactive”.
As to `Cc1cccc(NC(=O)C2CCCN2S(=O)(=O)c2ccc3c(c2)n(C)c(=O)c(=O)n3C)c1` (configuration not stated), the outcome was inactive.
With `Cc1cccc(NCN2C(=O)c3ccccc3C2=O)c1`, the outcome was inactive.
For `Cc1cc(C)c(S(=O)(=O)Nc2cccnc2)c(C)c1` the value was “inactive”; for `CC(=O)Nc1ccc(S(=O)(=O)Nc2nc3ccccc3nc2Nc2cccc(S(N)(=O)=O)c2)cc1`, “inactive”; for `CC(C)NC(=O)Nc1ccc(Br)cc1Cl`, “inactive”.
In the case of `CC1CC(C)CN(C(=O)c2ccc(NC(=O)c3ccc(=O)[nH]c3)cc2)C1` (configuration not stated) it was “inactive”; in that of `COCCNC(=O)CN(C(=O)CCC(=O)Nc1ccccn1)c1ccc(F)c(Cl)c1`, “inactive”; in that of `O=C(OCCCN1C(=O)c2ccccc2C1=O)c1ccco1`, “inactive”.
For `O=C(NCCOc1ccccc1)c1ncn[nH]1` the value was “inactive”; for `CC(C)CCNC(=O)c1cc2c(s1)-c1ccccc1S(=O)(=O)C2`, “inactive”; for `CN1CCc2c(sc3c2C(=O)NC(c2ccc4c(c2)OCO4)N3)C1` (configuration not stated), “inactive”.
On to `NS(=O)(=O)c1ccc(CNc2ccc3ccccc3n2)cc1`, for which the outcome was inactive.
Take `CCOC(=O)C1CCN(C(=O)CCc2nc3ccccc3[nH]2)CC1`: the compound was called inactive.
For `O=C(CSc1ccccc1)N1CCC(N2CCC(C(=O)N3CCCC3)CC2)CC1` the value was “inactive”; for `Cc1c(CC(=O)N2CCC(C(N)=O)CC2)c(=O)oc2cc3c(cc12)CCC1(CCCCC1)O3`, “inactive”; for `C#CCOCCOCCOCCNc1nc(N2CCN(C(=O)CCCCCCCCCCNC(=O)Cn3cc(CCCCCN)nn3)CC2)nc(N2CCN(C(=O)CCCCCCCCCCNC(=O)[C@@H]([C@H](C)O)n3cc(C)nn3)CC2)n1`, “inactive”.
For `Cc1nc2ccccn2c1/C(O)=C1\C(=O)C(=O)N(CCN2CCOCC2)C1c1cccnc1` (configuration not stated) the value was “inactive”; for `COc1cccc(/C=C/C(=O)c2cccc([N+](=O)[O-])c2)c1OC`, “inactive”; for `CCOC(=O)c1ccc(N2Cc3ccccc3C2=NC(=O)c2cccc([N+](=O)[O-])c2)cc1`, “inactive”.
For `CC(C(=O)c1ccc2ccccc2c1)N1CCCCC1` (configuration not stated) the value was “inactive”; for `CCC(=O)Nc1nnc(-c2ccco2)o1`, “inactive”; for `O=C(Nc1nnc(-c2cccs2)o1)c1cccc(C(F)(F)F)c1`, “inactive”.
Consider `COc1ccccc1C(=O)Nc1nnc(-c2ccc(Cl)cc2)o1`, for which the compound was called inactive.
For `O=C(Nc1nnc(-c2cccs2)o1)c1cccc(F)c1` the value was “inactive”; for `C=CCn1c(O)c(N=NC(=O)c2cccnc2)c2cc(Br)ccc21`, “inactive”.
In the case of `O=C(N/N=C/c1cccc(OCc2ccccc2)c1)c1cccs1` it was “inactive”; in that of `NC1=NC(c2cccc(O)c2)n2c(nc3ccccc32)N1` (configuration not stated), “inactive”.
In the case of `CCOC(=O)c1ccccc1-n1c(C)cc(C2N=C(N)Nc3nc4ccccc4n32)c1C` (configuration not stated) it was “inactive”; in that of `Cc1cc(C)c(S(=O)(=O)Nc2ccccc2C(=O)OCC(=O)NCc2ccccc2)c(C)c1`, “inactive”; in that of `NC(=O)c1ccsc1NC(=O)c1ccc2c(c1)CCCC2`, “inactive”.
In the case of `COc1ccc(N2CCN(c3cc(C)c4ccc(O)cc4n3)CC2)cc1`, the compound was called inactive.
For `CCOC(=O)C(CC)Sc1ccc2nnc(-c3cccnc3)n2n1` (configuration not stated) the value was “inactive”; for `COc1ccc(OC)c(C2=NO[C@@H]3C(=O)N(c4cc(Cl)ccc4OC)C(=O)[C@H]23)c1`, “inactive”; for `Fc1cccc(NC(=S)NCc2ccc(Cl)cc2)c1`, “inactive”.
As for `O=[N+]([O-])c1cccnc1S(=O)(=O)c1ccccc1`, the compound was called inactive.
In the case of `CCCCCNc1nc(N2CCCC2)c2c(c1C#N)CCN(C)C2` it was “inactive”; in that of `O=C(NCCO)C(=O)c1c(-c2ccc(Cl)cc2)cc2ccccn12`, “inactive”.
For `COCCn1c(SCC(=O)Nc2nnc(C)s2)nnc1-c1c[nH]c2ccccc12` the value was “inactive”; for `CCCCNC(=O)NS(=O)(=O)c1ccc(C(=O)OC)o1`, “inactive”.
For `CCC(Sc1nc2ccncc2[nH]1)C(=O)Nc1ccc(C)c(Cl)c1` (configuration not stated) the value was “inactive”; for `Cc1cnc(C(=O)OCC(=O)Nc2cccc(Cl)c2)cn1`, “inactive”.
With `O=C(COc1ccc(Cl)cc1)Nc1cccc(-c2ccc3nncn3n2)c1`, the result was inactive.
In the case of `Nn1cnnc1SCC(=O)Nc1ccc(C2CCCCC2)cc1` it was “inactive”.
For `CCCCC(=O)Nc1ccc(F)c(Cl)c1` the value was “inactive”; for `Cc1cccc(NC(=O)CSc2nc3c([nH]c4ccccc43)c(=O)n2C)c1`, “inactive”; for `O=C(Cc1ccccc1)NCC(=O)Nc1cccc(Cl)c1`, “inactive”.
For `Cc1ccc(NC(=O)c2cc(NC(=O)CCCC(=O)O)ccc2Cl)cc1Cl` the value was “inactive”.
